Calls of active or inactive are those of the source. How the source made its calls: active means hit-call score of the fitted dose curve at least 0.9, where 1 is the maximum; inactive means score below 0.9.
What was measured:
Settings in all cases: mRNA level, 48 h; actives raise or lower the signal
[1] = read-out: Ezrin (EZR), EZR (gene 7430); experiment: LTEA_HepaRG_EZR: Life Technologies and Expression Analysis (LTEA) Assay for Ezrin (EZR) using HepaRG (AID 2283491)
Procedure, shortened: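 Gain or loss of EZR mRNA is scored relative to 0.5% DMSO in human HepaRG cultures treated 48 h with test chemicals in duplicate, eight half-log concentrations from 100 uM.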

[2] = read-out: Cytochrome P450 3A7 (Homo sapiens) (UniProt P24462); experiment: LTEA_HepaRG_CYP3A7: Life Technologies and Expression Analysis (LTEA) Assay for CYP3A7 using HepaRG (AID 2283492)
Procedure, shortened: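 Differentiated HepaRG cells in serum-free induction medium exposed 48 h in duplicate to 8-point half-log series from 100 uM top in 0.5% DMSO. CYP3A7 mRNA by qRT-PCR, normalized to ACTB/GAPDH/POLR2A, bidirectional fit versus DMSO.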

[3] = read-out: CYP3A5 (gene 1577); experiment: LTEA_HepaRG_CYP3A5: Life Technologies and Expression Analysis (LTEA) Assay for CYP3A5 using HepaRG (AID 2283493)
Procedure, shortened: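 Human HepaRG hepatic cells receive 48 h chemical treatment at eight concentrations (half-log steps from 100 uM) in 0.5% DMSO. Expression of CYP3A5 is quantified by Fluidigm qRT-PCR and normalized to three reference genes.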

[4] = read-out: Fatty Acid-Binding Protein 1 (FABP1), FABP1 (gene 2168); experiment: LTEA_HepaRG_FABP1: Life Technologies and Expression Analysis (LTEA) Assay for Fatty Acid-Binding Protein 1 (FABP1) using HepaRG (AID 2283494)
Procedure, shortened: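 FABP1 expression by TaqMan qRT-PCR, normalised to three housekeeping genes, in HepaRG cells after 48 h chemical treatment. Eight-point half-log series topping at 100 uM in 0.5% DMSO, duplicates; gain or loss fitted relative to vehicle.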

[5] = read-out: Cytochrome P450 4A22 (Homo sapiens) (UniProt Q5TCH4); experiment: LTEA_HepaRG_CYP4A22: Life Technologies and Expression Analysis (LTEA) Assay for Cytochrome P450 4A22 (CYP4A22) using HepaRG (AID 2283495)
Procedure, shortened: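 Differentiated HepaRG cells in serum-free induction medium exposed 48 h in duplicate to eight half-log concentrations up to 100 uM in 0.5% DMSO. CYP4A22 mRNA quantified by TaqMan qRT-PCR, normalized to ACTB, GAPDH and POLR2A; bidirectional fit versus DMSO.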

[6] = read-out: Cytochrome P450 7A1 (Homo sapiens) (UniProt P22680); experiment: LTEA_HepaRG_CYP7A1: Life Technologies and Expression Analysis (LTEA) Assay for Cytochrome P450 7A1 (CYP7A1) using HepaRG (AID 2283496)
Procedure, shortened: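 HepaRG, 48 h exposure, 8-pt half-log series from 100 uM, 0.5% DMSO vehicle, duplicates. Readout: TaqMan qRT-PCR mRNA vs three housekeeping genes; bidirectional curve fit against DMSO baseline.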

[7] = read-out: Glutathione S-Transferase (GSTA2), GSTA2 (gene 2939); experiment: LTEA_HepaRG_GSTA2: Life Technologies and Expression Analysis (LTEA) Assay for Glutathione S-Transferase (GSTA2) using HepaRG (AID 2283497)
Procedure, shortened: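 GSTA2 transcript levels came from Fluidigm TaqMan qRT-PCR normalized to three housekeeping genes, fitted in both directions against DMSO. HepaRG cultures received chemicals for 48 h in serum-free induction medium (0.5% DMSO), 8 half-log concentrations up to 100 uM, duplicate.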

[8] = read-out: Glutamate-cysteine ligase catalytic (GCLC), GCLC (gene 2729); experiment: LTEA_HepaRG_GCLC: Life Technologies and Expression Analysis (LTEA) Assay for Glutamate-cysteine ligase catalytic (GCLC) using HepaRG (AID 2283498)
Procedure, shortened: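 Expression by TaqMan qRT-PCR, normalized to three housekeeping genes (ACTB, GAPDH, POLR2A), with up- or down-regulation fitted against DMSO. HepaRG cells dosed in duplicate for 48 h with 8 half-log concentrations up to 100 uM, vehicle 0.5% DMSO.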

[9] = read-out: growth arrest and DNA damage 45 (GADD45G), GADD45G (gene 10912); experiment: LTEA_HepaRG_GADD45G: Life Technologies and Expression Analysis (LTEA) Assay for growth arrest and DNA damage 45 (GADD45G) using HepaRG (AID 2283499)
Procedure, shortened: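 Differentiated human HepaRG cells, 48 h post-plating, exposed 48 h in serum-free induction medium to 8 half-log concentrations (top 100 uM, 0.5% DMSO) in duplicate. GADD45G mRNA measured by Fluidigm TaqMan qRT-PCR, normalized to ACTB, GAPDH, POLR2A; bidirectional fit versus DMSO.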

[10] = read-out: Glutamate-cysteine ligase regulatory (GCLM), GCLM (gene 2730); experiment: LTEA_HepaRG_GCLM: Life Technologies and Expression Analysis (LTEA) Assay for Glutamate-cysteine ligase regulatory (GCLM) using HepaRG (AID 2283500)
Procedure, shortened: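 Endpoint is GCLM transcript level by qRT-PCR, normalized to three housekeeping genes, after 48 h chemical exposure of human HepaRG cells (0.5% DMSO vehicle, top 100 uM, half-log dilutions). Fitting was bidirectional relative to DMSO.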

[11] = read-out: Glutathione S-transferase M3 (GSTM3), GSTM3 (gene 2947); experiment: LTEA_HepaRG_GSTM3: Life Technologies and Expression Analysis (LTEA) Assay for Glutathione S-transferase M3 (GSTM3) using HepaRG (AID 2283501)
Procedure, shortened: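 Differentiated human HepaRG cells were exposed in duplicate for 48 h in serum-free induction medium, 8 points from 100 uM top in half-log steps, 0.5% DMSO. GSTM3 mRNA was measured by TaqMan qRT-PCR, normalized to ACTB, GAPDH and POLR2A; bidirectional fit versus DMSO.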

[12] = read-out: Hypoxia-inducible factor 1-alpha (Homo sapiens) (UniProt Q16665); experiment: LTEA_HepaRG_HIF1A: Life Technologies and Expression Analysis (LTEA) Assay for Hypoxia-inducible factor 1 (HIF1A) Trancription factor using HepaRG (AID 2283503)
Procedure, shortened: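 HIF1A transcript level read by qRT-PCR (ACTB, GAPDH, POLR2A normalization) after 48 h chemical exposure of HepaRG cultures. Eight half-log concentrations, top 100 uM, 0.5% DMSO vehicle, duplicates; bidirectional curve fit against DMSO baseline.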

[13] = read-out: 3-Hydroxy-3-Methylglutaryl-CoA Synthase 2 (HMGCS2), HMGCS2 (gene 3158); experiment: LTEA_HepaRG_HMGCS2: Life Technologies and Expression Analysis (LTEA) Assay for 3-Hydroxy-3-Methylglutaryl-CoA Synthase 2 (HMGCS2) using HepaRG (AID 2283504)
Procedure, shortened: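 Human HepaRG cells in serum-free induction medium were exposed in duplicate for 48 h to 8-point half-log series from 100 uM top in 0.5% DMSO. HMGCS2 mRNA measured by TaqMan qRT-PCR, normalised to ACTB, GAPDH, POLR2A; bidirectional fit versus DMSO.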

[14] = read-out: HGF (gene 3082); experiment: LTEA_HepaRG_HGF: Life Technologies and Expression Analysis (LTEA) Assay for Hepatocyte Growth Facto (HGF) using HepaRG (AID 2283505)
Procedure, shortened: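 Differentiated HepaRG cells in serum-free induction medium exposed 48 h in duplicate, 8 half-log concentrations from 100 uM in 0.5% DMSO. HGF mRNA by qRT-PCR, normalised to ACTB, GAPDH, POLR2A; bidirectional fitting.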

[15] = read-out: Insulin Like Growth Factor 1 (IGF1), IGF1 (gene 3479); experiment: LTEA_HepaRG_IGF1: Life Technologies and Expression Analysis (LTEA) Assay for Insulin Like Growth Factor 1 (IGF1) using HepaRG (AID 2283506)
Procedure, shortened: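 Cells are thawed, plated and cultured 48 h, then exposed in duplicate to chemical (highest 100 uM, half-log steps, 0.5% DMSO) for another 48 h. Total RNA is analysed by Fluidigm qRT-PCR for IGF1 expression relative to vehicle.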

[16] = read-out: Intercellular Adhesion Molecule 1 (ICAM1), ICAM1 (gene 3383); experiment: LTEA_HepaRG_ICAM1: Life Technologies and Expression Analysis (LTEA) Assay for Intercellular Adhesion Molecule 1 (ICAM1) using HepaRG (AID 2283507)
Procedure, shortened: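 Differentiated human HepaRG cells in serum-free induction medium exposed 48 h in duplicate to 8 half-log concentrations (top 100 uM, 0.5% DMSO). ICAM1 mRNA quantified by TaqMan qRT-PCR, normalized to ACTB, GAPDH and POLR2A; bidirectional fitting versus DMSO.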

[17] = read-out: Insulin-like growth factor-binding protein 1 (IGFBP1), IGFBP1 (gene 3484); experiment: LTEA_HepaRG_IGFBP1: Life Technologies and Expression Analysis (LTEA) Assay for Insulin-like growth factor-binding protein 1 (IGFBP1) using HepaRG (AID 2283508)
Procedure, shortened: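 HepaRG cells, plated 48 h then switched to serum-free induction medium, exposed in duplicate for 48 h to 8-point half-log series from 100 uM in 0.5% DMSO. mRNA measured by qRT-PCR, normalized to ACTB/GAPDH/POLR2A; bidirectional fit versus DMSO.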

[18] = read-out: Interleukin 6 Receptor (IL6R), IL6R (gene 3570); experiment: LTEA_HepaRG_IL6R: Life Technologies and Expression Analysis (LTEA) Assay for Interleukin 6 Receptor (IL6R) using HepaRG (AID 2283510)
Procedure, shortened: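 Cells were thawed, plated and cultured 48 h, then medium was changed to serum-free induction medium. Chemicals were added in duplicate (100 uM top, half-log steps, 0.5% DMSO) for 48 h. Lysates were analyzed by qRT-PCR for IL6R expression.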

Sequence of Cytochrome P450 3A7 (Homo sapiens) (P24462 whole entry, looked up): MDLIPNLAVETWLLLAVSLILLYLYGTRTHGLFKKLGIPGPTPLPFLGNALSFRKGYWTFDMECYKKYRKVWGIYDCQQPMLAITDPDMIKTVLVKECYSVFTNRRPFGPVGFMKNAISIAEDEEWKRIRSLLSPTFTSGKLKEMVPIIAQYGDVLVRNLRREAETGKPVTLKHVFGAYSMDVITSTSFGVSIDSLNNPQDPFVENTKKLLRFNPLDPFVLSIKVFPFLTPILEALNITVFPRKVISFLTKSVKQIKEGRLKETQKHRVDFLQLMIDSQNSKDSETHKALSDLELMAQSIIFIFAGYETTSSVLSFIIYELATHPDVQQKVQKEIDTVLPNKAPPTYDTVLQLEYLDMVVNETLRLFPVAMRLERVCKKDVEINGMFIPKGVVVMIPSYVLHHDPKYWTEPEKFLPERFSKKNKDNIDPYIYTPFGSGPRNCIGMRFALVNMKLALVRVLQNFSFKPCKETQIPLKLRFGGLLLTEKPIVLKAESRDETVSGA
Sequence of Hypoxia-inducible factor 1-alpha (Homo sapiens) (Q16665 whole entry, looked up): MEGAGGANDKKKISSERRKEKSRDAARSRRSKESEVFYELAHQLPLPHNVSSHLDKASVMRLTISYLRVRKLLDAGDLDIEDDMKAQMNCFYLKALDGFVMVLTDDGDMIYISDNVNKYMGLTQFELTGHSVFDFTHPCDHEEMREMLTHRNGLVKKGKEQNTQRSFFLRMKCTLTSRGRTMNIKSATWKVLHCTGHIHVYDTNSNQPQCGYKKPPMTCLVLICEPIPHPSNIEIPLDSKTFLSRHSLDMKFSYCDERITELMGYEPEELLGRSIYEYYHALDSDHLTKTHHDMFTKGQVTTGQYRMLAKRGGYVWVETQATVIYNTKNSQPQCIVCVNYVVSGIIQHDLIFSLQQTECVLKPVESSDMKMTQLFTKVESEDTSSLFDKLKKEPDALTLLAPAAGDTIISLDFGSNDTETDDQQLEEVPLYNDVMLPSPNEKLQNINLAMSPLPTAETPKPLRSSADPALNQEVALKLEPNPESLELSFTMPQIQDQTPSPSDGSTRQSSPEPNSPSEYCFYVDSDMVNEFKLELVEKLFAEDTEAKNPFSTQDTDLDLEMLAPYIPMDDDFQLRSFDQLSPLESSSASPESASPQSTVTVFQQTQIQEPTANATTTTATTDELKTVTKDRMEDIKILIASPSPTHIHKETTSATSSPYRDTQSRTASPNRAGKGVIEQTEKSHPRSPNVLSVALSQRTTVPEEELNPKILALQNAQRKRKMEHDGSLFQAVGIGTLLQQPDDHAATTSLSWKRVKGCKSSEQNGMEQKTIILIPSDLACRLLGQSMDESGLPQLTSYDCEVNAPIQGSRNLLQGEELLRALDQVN

Q: Which results are given for `CCCCOCN(C(=O)CCl)c1c(CC)cccc1CC`?
A: outcome [1]: inactive; outcome [2]: inactive; outcome [3]: inactive; outcome [4]: inactive; outcome [5]: inactive; outcome [6]: inactive; outcome [7]: inactive; outcome [8]: inactive; outcome [9]: inactive; outcome [10]: inactive; outcome [11]: inactive; outcome [12]: inactive; outcome [13]: inactive; outcome [14]: inactive; AC50 [15]: 50 µM (active); outcome [16]: inactive; outcome [17]: inactive; outcome [18]: inactive

Q: What does the source list for `OC(c1ccc(Cl)cc1)(c1ccc(Cl)cc1)C(Cl)(Cl)Cl`?
A: outcome [1]: inactive; AC50 [2]: 83.5 µM (active); AC50 [3]: 50 µM (active); AC50 [4]: 63.2 µM (active); outcome [5]: inactive; AC50 [6]: 75.9 µM (active); AC50 [7]: 77.3 µM (active); outcome [8]: inactive; AC50 [9]: 87.7 µM (active); outcome [10]: inactive; AC50 [11]: 81.2 µM (active); outcome [12]: inactive; AC50 [13]: 80.1 µM (active); outcome [14]: inactive; AC50 [15]: 50 µM (active); AC50 [16]: 77.6 µM (active); AC50 [17]: 73.6 µM (active); outcome [18]: inactive
